Some of the results follow. Active and inactive are the calls of the source.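 The calls were made as follows: active = mean inhibition across replicates above a set limit taken from the earlier primary screen (cut at about 21% in these data); inactive = the rest.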
Molecular target: Receptor-interacting serine/threonine-protein kinase 2 (Homo sapiens) (UniProt O43353)
Assay: inhibitors of RIPK2 association with NOD2 – fluorescence, CHO cells, BLA complementation, triplicate, confirmation (AID 624370);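 also: 0% = DMSO-only wells and the high end = clavulanate BLA-blocked wells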
Details: CCF4 FRET, at 4.98 µM, hits give high values

Receptor-interacting serine/threonine-protein kinase 2 (Homo sapiens), sequence (O43353 whole entry, looked up): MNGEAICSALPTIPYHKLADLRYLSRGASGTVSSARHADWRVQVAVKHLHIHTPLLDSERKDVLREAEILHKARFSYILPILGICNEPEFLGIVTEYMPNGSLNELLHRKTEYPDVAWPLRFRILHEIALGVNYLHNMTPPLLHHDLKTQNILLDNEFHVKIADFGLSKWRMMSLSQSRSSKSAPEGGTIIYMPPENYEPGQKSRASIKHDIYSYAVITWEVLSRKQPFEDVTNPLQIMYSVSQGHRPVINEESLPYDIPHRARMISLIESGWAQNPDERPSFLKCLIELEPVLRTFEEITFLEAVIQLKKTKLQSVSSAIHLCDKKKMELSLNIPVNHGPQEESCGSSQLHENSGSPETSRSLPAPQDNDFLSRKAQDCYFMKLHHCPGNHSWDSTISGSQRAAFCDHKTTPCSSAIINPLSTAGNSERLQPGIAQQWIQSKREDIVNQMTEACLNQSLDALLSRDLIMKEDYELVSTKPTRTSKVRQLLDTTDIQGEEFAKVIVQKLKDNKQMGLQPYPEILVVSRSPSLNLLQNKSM

SMILES | inhibition
COc1cccc2sc(N(CCCN(C)C)C(=O)CCS(=O)(=O)c3ccccc3)nc12 | 40.3% (active)
O[C@H]1C[C@H](c2ccc(Cl)cc2)N(Cc2cccs2)C[C@@H]1n1cc(C2CC2)nn1 | -0.97% (inactive)
O=[N+]([O-])/C=C/c1ccc2c(ccn2Cc2ccccc2)c1 | 83.3% (active)
O=C1C(=O)N(CC2COc3ccccc3O2)c2ccccc21 (centres undefined) | -7.75% (inactive)
CC(C)(C)OC(=O)N1CCC(NC(=O)c2[nH]cnc2C(=O)N[C@@H](Cc2ccccc2)C(=O)OCc2ccccc2)CC1 | 16.1% (inactive)
CN1CCN(/N=C/c2ccc(-c3ccc([N+](=O)[O-])cc3)o2)CC1 | 17.4% (inactive)
CC(=O)Nc1ccc(C=Cc2ccc([N+](=O)[O-])cc2)cc1 | 21.3% (active)
Cc1nnc(SCC(=O)Nn2cnnc2)s1 | -0.84% (inactive)
Cc1cccc(-n2ncc(Cl)c(Cl)c2=O)c1 | 31.5% (active)
Cc1ccc(NC(=O)Cn2sc3ccccc3c2=O)cc1 | 33.2% (active)
O=C(CSc1ncn[nH]1)Nc1nc(-c2cccc([N+](=O)[O-])c2)cs1 | 2.59% (inactive)
O=C1CC(C(F)(F)C(F)(F)C(F)(F)C(F)(F)F)=Nc2ccccc2N1 | -1.13% (inactive)
CCOC(=O)C1=C(C)N(C[C@@H]2CC[C@@H](Cc3ccc(-c4ccccc4)cc3)O2)C(=O)NC1c1ccc([N+](=O)[O-])cc1 (some centres undefined) | -2.24% (inactive)
C[C@H]1CN([C@@H](C)CO)C(=O)c2cc(-c3cccc(F)c3)cnc2O[C@@H]1CN(C)S(C)(=O)=O | -4.32% (inactive)
